# Screens from PubChem.
# The list is not random: actives were taken first. Their share in the collection is about 21%.
# HCV inhibitor – qHTS Assay for Inhibitors of Hepatitis C Virus (HCV); Huh7.5.1 HCVcc-Cre infection, luciferase reporter, 44 h; Potency, µM (highest dose often 41.8 µM), actives largely listed as inhibitors; actives 3.4% (n = 340,000); AID 651820, 2012
#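 1,000 cells/well; 4 h culture; + compound; + HCVcc-Cre (~0.5 moi); 44 h; luciferase substrate, RT 15 min; read 15 sec.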
# HCMV antiviral – qHTS Assay for inhibitors of the human cytomegalovirus (HCMV); HFF cells, HCMV-luciferase reporter, 72 h; active compounds read low; activity change, negative = inhibition, % at 57.5 µM; actives 4.5% (n = 410,000); AID 1259415, 2018; in the data active = activity change below about -60%; inconclusive = no clear call, values can overlap the other calls; inactive = above about -39%
#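 Cell-based, HFFs, 1000 cells/well, 16 h 37C; cpds in DMSO + HCMV-luc, MOI 1 PFU/cell; 72 h 37C; OneGlo luminescence after 5 min RT; norm. to buffer vs Salinomycin 10uM.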
# Pf growth 96h – Primary qHTS for delayed death inhibitors of the malarial parasite plastid, 96 hour incubation. P. falciparum luciferase reporter growth, 96 h. Potency, µM (doses to about 28.7 µM), usual class: inhibitors. actives 6.9% (n = 320,000)
#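 Compounds incubated with erythrocytes infected by luciferase-expressing P. falciparum (2% hematocrit, 0.05% parasitemia final) for 96 hours, 37 C in 5% CO2. Growth inhibition scored as decreased luciferase luminescence.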
# Cycloheximide cs – Cycloheximide Counterscreen for Small Molecule Inhibitors of Shiga Toxin; cell reporter, cycloheximide protein synthesis inhibition counterscreen; AID 2314, 2010; actives 12% (n = 300,000); max response, %; in the data active = max response mostly above about 13%, no sharp cut-off; inactive = mostly below about 14%; also: read at 38.3 µM for the half of the compounds with a filed dose
# Pf growth 48h – Primary qHTS for delayed death inhibitors of the malarial parasite plastid, 48 hour incubation; P. falciparum luciferase growth in erythrocytes, 48 h; Potency, µM (top dose mostly 28.7 µM), hits mostly inhibitors; actives 5.9% (n = 310,000); AID 504832, 2011
#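 Luciferase-expressing parasites in RBCs, 2% Hct / 0.1% parasitemia final; RPMI 1640 + 0.5% Albumax; 37 C, 5% CO2, one generation; luminescence read-out, lower signal = inhibition.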
# Shiga toxin inh – A qHTS for Small Molecule Inhibitors of Shiga Toxin; actives 9.2% (n = 290,000); Vero cells, Shiga toxin protein synthesis inhibition reporter; inhibition, % at 38.7 µM; AID 2315, 2010; in the data active = inhibition mostly above about 28%, no sharp cut-off; inactive = mostly below about 43%
# Numbers stand for hits; . = inactive; ? = inconclusive; / = no result shown; + = active, no number. Unless noted, calls follow the shape of the dose curve; as a rule, active = well fitted inhibition curve with a large enough effect; inconclusive = small, poorly fitted or top-dose-only effect, or another doubt; inactive = no such curve, though single readings can be large or run the other way.
SMILES,HCV inhibitor,HCMV antiviral,Pf growth 96h,Cycloheximide cs,Pf growth 48h,Shiga toxin inh
O=C(O)C1C2CCC(C2)C1C(=O)Nc1nc2ccccc2s1 (centres undefined),.,.,?,.,.,.
COc1ccc(N(CC(=O)Nc2cccnc2)S(=O)(=O)c2ccccc2)cc1OC,.,.,.,.,.,.
COc1ccc(S(=O)(=O)N2CCOCC2)cc1C(=O)Nc1ccc(N2CCCCCC2)cc1,14.1µM,?,/,/,/,/
Cc1c(C(=O)N2CCCCC2)c(S(=O)(=O)N2CCC(C)CC2)c(C)n1C,.,+,.,.,.,.
O=C(/C=C/c1ccco1)N/C(=C\c1ccccc1)C(=O)NCCc1nc2ccccc2[nH]1,.,.,.,.,.,37
Cn1nnnc1Sc1ncnc2scc(-c3ccc(F)cc3)c12,?,-76,?,.,.,.
CCOC(=O)C1=CNS(=O)(=O)NC1c1ccc2ccccc2c1 (centres undefined),6.31µM,.,/,/,/,/
O=C(CCc1ccccc1)OCC(=O)c1ccc([N+](=O)[O-])cc1,.,?,12µM,.,.,.
O=C(Nc1ccc(Cl)c(S(=O)(=O)N2CCOCC2)c1)c1ccc(Cl)nc1,11µM,?,7.4µM,/,?,/
COc1cccc(NC(=O)CSc2nnc(-c3cccs3)o2)c1,/,.,/,/,/,/
CCn1c(C)nc2cc(C(=O)NNC(=S)Nc3ccc(F)cc3)ccc21,.,.,.,31.1,.,57.5
COc1ccc(NC(=O)c2ccc3c(c2)OCO3)cc1,.,.,?,33.2,.,.
NS(=O)(=O)c1ccc(NC(=O)c2cccc(N3C(=O)c4ccccc4C3=O)c2)cc1,.,.,.,.,.,.
Cc1ccc2nc(SC(C)C(=O)N3CCCC3)[nH]c2c1 (centres undefined),.,.,.,25,.,57
Cc1ccc2nc(C(F)C(F)(F)F)[nH]c2c1 (centres undefined),.,.,?,22,.,44
CC1(C)CC(=O)C=C(c2ccccc2-c2cccc(C(N)=O)c2)C1=O,/,.,/,/,/,/
O=C(c1cc(-c2ccccc2Cl)nc2ccccc12)N1CCC1,.,.,.,/,.,/
Cc1noc(C)c1CSc1nnc(-c2cc(Cl)ccc2Cl)n1N,.,.,.,.,.,.
Cc1oc(-c2ccccc2)cc1C(=O)Nc1ccccc1,?,.,.,.,.,.
CN1C(=O)CC(C(=O)Nc2ccc(C(=O)O)cc2)SC1=Nc1ccc(Cl)cc1 (centres undefined),/,.,/,/,/,/
CCc1nc2cccnc2n1-c1ccc(CC(=O)O)cc1,.,.,10µM,.,.,.
COc1cc(COc2ccc3c(C)c(Cc4ccccc4)c(=O)oc3c2)cc(OC)c1OC,?,.,?,.,8.3µM,.
COc1cc(NS(=O)(=O)c2ccc(NC(=O)c3ccc(OC)c(Br)c3)cc2)nc(OC)n1,/,.,/,/,/,/
